Assay results from PubChem BioAssay (Tox21).
Results filed as inconclusive are left out. Entries that show only a call come without a potency. A structure can be active in one record and inactive in another. Activity calls are given as the source filed them. Unless noted, the call rests on the fitted dose curve.

System: not listed separately
Assay: qHTS assay to identify small molecule agonists of the endoplasmic reticulum stress response signaling pathway - cell viability counter screen (AID 1159517);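 further: HeLa cells carrying an ER stress response element beta-lactamase reporter; nearly all actives have a fitted effect of over 50% in size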
Conditions: ESRE-bla HeLa viability, CellTiter-Glo luminescence, 5 h; series mostly up to 61 µM
How it was run: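 Cytotoxicity of test compounds toward ESRE-bla HeLa cells was assessed after 5 hr exposure. The luminescent CellTiter-Glo signal was measured 30 min after reagent addition.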
In the case of NNc1ccccc1, the outcome is reported as “inactive”. With CN(C)NC(=O)CCC(=O)O the outcome was “inactive”. In the case of CC(=O)C1CCOC1=O (stereo not given), the outcome is reported as “inactive”. For CN(C)C(=O)C(c1ccccc1)c1ccccc1, the outcome was “inactive”. In the case of CN1C(=O)CCS(=O)(=O)C1c1ccc(Cl)cc1 (stereo not given), the outcome is reported as “inactive”. With Cc1ccc(O)c(C)c1 the outcome was “inactive”. In the case of O=C(O)C1C(C(=O)O)C2(Cl)C(Cl)=C(Cl)C1(Cl)C2(Cl)Cl (stereo not given), the outcome is reported as “inactive”. For Nc1ccc([As](=O)(O)O)cc1, the outcome was “inactive”. For CNC(=O)Oc1cccc2ccccc12, the outcome was “inactive”. In the case of O=[N+]([O-])c1ccc(Cl)c(Cl)c1, the outcome is reported as “inactive”. With CNC(=O)O/N=C/C(C)(C)S(C)(=O)=O the outcome was “inactive”. For CCCCC(CC)C(=O)Cl (stereo not given), the outcome was “inactive”. For CCNc1nc(Cl)nc(NC(C)C)n1, the outcome was “inactive”. For C=C(C)C(=O)OCC(CC)CCCC (stereo not given), the outcome was “inactive”. With Cc1ccc(N)cc1 the outcome was “inactive”. For Cc1cc(Cl)ccc1OC(C)C(=O)O (stereo not given), the outcome was “inactive”. For Cc1cccc(N)c1C, the outcome was “inactive”. For CCOP(=S)(OCC)Oc1cc(C)nc(C(C)C)n1, the outcome was “inactive”. For OCC(O)CCl (stereo not given), the outcome was “inactive”. For Oc1c(Br)cc(Br)cc1Br, the outcome was “inactive”. For Cc1cccc(C)c1N, the outcome was “inactive”. In the case of O=C(O)C(Br)Br, the outcome is reported as “inactive”. In the case of Cc1ccccc1N, the outcome is reported as “inactive”. In the case of CN(C)C(=O)Cl, the outcome is reported as “inactive”. For COC(C)(C)CCCC(C)C/C=C/C(C)=C/C(=O)OC(C)C (stereo not given), the outcome was “inactive”. For Cc1cccc(C)c1NC(=O)CN1CCCC1=O, the outcome was “inactive”. With Oc1ccc(Cl)cc1 the outcome was “inactive”. For CC(C)(C)C(=O)CCl, the outcome was “inactive”. In the case of Nc1cc(Cl)cc(Cl)c1, the outcome is reported as “inactive”. In the case of CSc1nnc(C(C)(C)C)c(=O)n1N, the outcome is reported as “inactive”.

System: not listed separately
Assay: qHTS assay to identify small molecule antagonists of the retinoid-related orphan receptor gamma (ROR-gamma) signaling pathway - cell viability counter screen (AID 1159520; active means well fitted curve in the direction sought with a large enough effect in the repeat runs; an effect the other way counts as inactive or inconclusive; further: nearly all actives have a fitted effect of over 50% in size)
Conditions: Tet-on RORgamma CHO cells viability, ATP luminescence, 16 h; series mostly up to 92.4 µM
How it was run: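 Tet-on ROR gamma CHO cells (1,000/well) were plated 4 hr, given compounds in DMSO for 2 hr at 37 C, then induced with 1 uM final doxycycline for 16 hr. Viability was read as ATP by CellTiter-Glo luminescence after 30 min.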
In the case of NNc1ccccc1, the outcome is reported as “inactive”. For CN(C)NC(=O)CCC(=O)O, the outcome was “inactive”. In the case of CC(=O)C1CCOC1=O (stereo not given), the outcome is reported as “inactive”. With CN(C)C(=O)C(c1ccccc1)c1ccccc1 the outcome was “inactive”. In the case of CN1C(=O)CCS(=O)(=O)C1c1ccc(Cl)cc1 (stereo not given), the outcome is reported as “inactive”. With Cc1ccc(O)c(C)c1 the outcome was “inactive”. With O=C(O)C1C(C(=O)O)C2(Cl)C(Cl)=C(Cl)C1(Cl)C2(Cl)Cl (stereo not given) the outcome was “inactive”. For Nc1ccc([As](=O)(O)O)cc1, the outcome was “inactive”. For CNC(=O)Oc1cccc2ccccc12, the outcome was “inactive”. For O=[N+]([O-])c1ccc(Cl)c(Cl)c1, the outcome was “inactive”. In the case of CNC(=O)O/N=C/C(C)(C)S(C)(=O)=O, the outcome is reported as “inactive”. In the case of CCCCC(CC)C(=O)Cl (stereo not given), the outcome is reported as “inactive”. In the case of CCNc1nc(Cl)nc(NC(C)C)n1, the outcome is reported as “inactive”. For C=C(C)C(=O)OCC(CC)CCCC (stereo not given), the outcome was “inactive”. In the case of Cc1ccc(N)cc1, the outcome is reported as “inactive”. In the case of Cc1cc(Cl)ccc1OC(C)C(=O)O (stereo not given), the outcome is reported as “inactive”. With Cc1cccc(N)c1C the outcome was “inactive”. With CCOP(=S)(OCC)Oc1cc(C)nc(C(C)C)n1 the outcome was “inactive”. With OCC(O)CCl (stereo not given) the outcome was “inactive”. For Oc1c(Br)cc(Br)cc1Br, the outcome was “inactive”. For Cc1cccc(C)c1N, the outcome was “inactive”. In the case of O=C(O)C(Br)Br, the outcome is reported as “inactive”. For Cc1ccccc1N, the outcome was “inactive”. With CN(C)C(=O)Cl the outcome was “inactive”. With COC(C)(C)CCCC(C)C/C=C/C(C)=C/C(=O)OC(C)C (stereo not given) the outcome was “inactive”. For Cc1cccc(C)c1NC(=O)CN1CCCC1=O, the outcome was “inactive”. For Oc1ccc(Cl)cc1, the outcome was “inactive”. With CC(C)(C)C(=O)CCl the outcome was “inactive”. With Nc1cc(Cl)cc(Cl)c1 the outcome was “inactive”. With CSc1nnc(C(C)(C)C)c(=O)n1N the outcome was “inactive”.

Target: Nuclear receptor ROR-gamma (Homo sapiens) (UniProt P51449)
Assay: qHTS assay to identify small molecule antagonists of the retinoid-related orphan receptor gamma (ROR-gamma) signaling pathway (AID 1159521; active means well fitted curve in the direction sought with a large enough effect in the repeat runs; an effect the other way counts as inactive or inconclusive; further: nearly all actives have a fitted effect of over 50% in size; further: potency means the concentration at half of the fitted maximal effect)
Conditions: Tet-on RORgamma CHO cells, RORE-luciferase, 16 h; series mostly up to 92.4 µM
How it was run: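 CHO Tet-on RORγ, RORE-luc reporter. Cpd 2 h pre-incubation, then dox hyclate 1 uM final, 16 h, 37 C/5% CO2. ONE-Glo luminescence; decrease = antagonist.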
In the case of NNc1ccccc1, the Potency is reported as “inactive”. With CN(C)NC(=O)CCC(=O)O the Potency was “inactive”. For CC(=O)C1CCOC1=O (stereo not given), the Potency was “inactive”. With CN(C)C(=O)C(c1ccccc1)c1ccccc1 the Potency was “inactive”. With CN1C(=O)CCS(=O)(=O)C1c1ccc(Cl)cc1 (stereo not given) the Potency was “inactive”. With Cc1ccc(O)c(C)c1 the Potency was “inactive”. For O=C(O)C1C(C(=O)O)C2(Cl)C(Cl)=C(Cl)C1(Cl)C2(Cl)Cl (stereo not given), the Potency was “inactive”. With Nc1ccc([As](=O)(O)O)cc1 the Potency was “inactive”. For CNC(=O)Oc1cccc2ccccc12, the Potency was “inactive”. With O=[N+]([O-])c1ccc(Cl)c(Cl)c1 the Potency was “inactive”. In the case of CNC(=O)O/N=C/C(C)(C)S(C)(=O)=O, the Potency is reported as “inactive”. In the case of CCCCC(CC)C(=O)Cl (stereo not given), the Potency is reported as “inactive”. In the case of CCNc1nc(Cl)nc(NC(C)C)n1, the Potency is reported as “inactive”. In the case of C=C(C)C(=O)OCC(CC)CCCC (stereo not given), the Potency is reported as 49.5 µM (active) and inactive. With Cc1ccc(N)cc1 the Potency was “inactive”. With Cc1cc(Cl)ccc1OC(C)C(=O)O (stereo not given) the Potency was “inactive”. For Cc1cccc(N)c1C, the Potency was “inactive”. In the case of CCOP(=S)(OCC)Oc1cc(C)nc(C(C)C)n1, the Potency is reported as “inactive”. In the case of OCC(O)CCl (stereo not given), the Potency is reported as “inactive”. For Oc1c(Br)cc(Br)cc1Br, the Potency was “inactive”. In the case of Cc1cccc(C)c1N, the Potency is reported as “inactive”. For O=C(O)C(Br)Br, the Potency was “inactive”. In the case of Cc1ccccc1N, the Potency is reported as “inactive”. In the case of CN(C)C(=O)Cl, the Potency is reported as “inactive”. In the case of COC(C)(C)CCCC(C)C/C=C/C(C)=C/C(=O)OC(C)C (stereo not given), the Potency is reported as “inactive”. With Cc1cccc(C)c1NC(=O)CN1CCCC1=O the Potency was “inactive”. With Oc1ccc(Cl)cc1 the Potency was “inactive”. For CC(C)(C)C(=O)CCl, the Potency was “inactive”. For Nc1cc(Cl)cc(Cl)c1, the Potency was “inactive”. For CSc1nnc(C(C)(C)C)c(=O)n1N, the Potency was “inactive”.

System: not listed separately
Assay: qHTS assay to identify small molecule agonists of the AP-1 signaling pathway - cell viability counter screen (AID 1159525); further: nearly all actives have a fitted effect of over 55% in size
Conditions: ME-180 (cervical carcinoma) AP-1-bla cells viability, ATP luminescence, 5 h; series mostly up to 76.8 µM
How it was run: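 Each titration point was normalised to DMSO and tetra n-octyl ammonium bromide controls. The read was Cell Titer Glo luminescence after 30 min at RT, following 5 h compound exposure of ME-180 AP-1-bla cells at 37 °C.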
With NNc1ccccc1 the outcome was “inactive”. With CN(C)NC(=O)CCC(=O)O the outcome was “inactive”. With CC(=O)C1CCOC1=O (stereo not given) the outcome was “inactive”. In the case of CN(C)C(=O)C(c1ccccc1)c1ccccc1, the outcome is reported as “inactive”. With CN1C(=O)CCS(=O)(=O)C1c1ccc(Cl)cc1 (stereo not given) the outcome was “inactive”. For Cc1ccc(O)c(C)c1, the outcome was “inactive”. For O=C(O)C1C(C(=O)O)C2(Cl)C(Cl)=C(Cl)C1(Cl)C2(Cl)Cl (stereo not given), the outcome was “inactive”. With Nc1ccc([As](=O)(O)O)cc1 the outcome was “inactive”. With CNC(=O)Oc1cccc2ccccc12 the outcome was “inactive”. For O=[N+]([O-])c1ccc(Cl)c(Cl)c1, the outcome was “inactive”. With CNC(=O)O/N=C/C(C)(C)S(C)(=O)=O the outcome was “inactive”. In the case of CCCCC(CC)C(=O)Cl (stereo not given), the outcome is reported as “inactive”. In the case of CCNc1nc(Cl)nc(NC(C)C)n1, the outcome is reported as “inactive”. In the case of C=C(C)C(=O)OCC(CC)CCCC (stereo not given), the outcome is reported as “inactive”. For Cc1ccc(N)cc1, the outcome was “inactive”. In the case of Cc1cc(Cl)ccc1OC(C)C(=O)O (stereo not given), the outcome is reported as “inactive”. For Cc1cccc(N)c1C, the outcome was “inactive”. In the case of CCOP(=S)(OCC)Oc1cc(C)nc(C(C)C)n1, the outcome is reported as “inactive”. In the case of OCC(O)CCl (stereo not given), the outcome is reported as “inactive”. In the case of Oc1c(Br)cc(Br)cc1Br, the outcome is reported as “inactive”. With Cc1cccc(C)c1N the outcome was “inactive”. With O=C(O)C(Br)Br the outcome was “inactive”. For Cc1ccccc1N, the outcome was “inactive”. For CN(C)C(=O)Cl, the outcome was “inactive”. In the case of COC(C)(C)CCCC(C)C/C=C/C(C)=C/C(=O)OC(C)C (stereo not given), the outcome is reported as “inactive”. For Cc1cccc(C)c1NC(=O)CN1CCCC1=O, the outcome was “inactive”. For Oc1ccc(Cl)cc1, the outcome was “inactive”. In the case of CC(C)(C)C(=O)CCl, the outcome is reported as “inactive”. For Nc1cc(Cl)cc(Cl)c1, the outcome was “inactive”. For CSc1nnc(C(C)(C)C)c(=O)n1N, the outcome was “inactive”.
